In PubChem BioAssay AID687014 (The Scripps Research Institute Molecular Screening Center, 2013):
Several values for one entry are separate records, joined by “and”; a condition that tells them apart may be missing. Equal values may be shown once. The whole screen tested about 370,000 compounds, of which about 6,800 (1.8%) were called active. Many of the other results were omitted from the sample, so actives are more common in it than they were. Unmarked numbers belong to inactive results.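 Rule for the calls: active = activation above a cutoff set at the mean of all screened compounds plus 3 SD (cut at about 10% in these data); inactive = the rest.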

What follows are molecules tested on Nuclear hormone receptor DAF-12 (Heterodera glycines), GAL4 fusion (assay: H. glycines DAF-12 receptor agonists, primary screen, cell-based, luminescence, HEK293, GAL4 fusion, UAS-luciferase (AID 687014;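 note: 0% = DMSO wells and 100% = sodium butyrate wells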)). Conditions: HEK293 GAL4-hgDAF12 UAS-luciferase reporter, agonist luminescence; at 6.8 µM; stronger effect = higher value; normalized to butyrate control.

| Structure (SMILES) | activation |
| --- | --- |
| COc1ccc(SSc2ccc(OC)cc2C(=O)O)c(C(=O)O)c1 | -1.26% |
| CC(=O)c1sc(N)nc1C | 1.06% and 4.44% |
| CC1(C)N=C(N)NC(Nc2ccc(Cl)cc2)=N1 | -2.03% |
| O=C(Nc1ccccc1)O/N=C1/CCCc2occc21 | 1.6% |
| CC(C)CC1NC(=O)c2cc(Cl)ccc2-n2c1nc1ccccc1c2=O (stereo not drawn) | -4.04% |
| CCOC(=O)C1CCN(C(=O)C(C)(C)NC(=O)Nc2ccccc2Cl)CC1 | 0.66% |
| CN1CCN(S(=O)(=O)c2ccc(NC(=O)c3ccco3)cc2)CC1 | 3.6% |
| O=C(NCCc1ccc(F)cc1)c1ccc(S(=O)(=O)N2CCCCC2)cc1 | -1.32% |
| Cc1nc2cc(NCc3cccs3)ccc2n1C | 8.48% |
| Cc1ccc(C2=CCN(C)C(=O)N2c2ccc(Cl)cc2)cc1 | 7.34% |
| Nc1ncnc2c1ncn2[C@@H]1O[C@H](C(=O)N[C@@H](CCc2ccccc2)C(=O)N2CCCN(Cc3cccs3)CC2)[C@@H](O)[C@H]1O | 1.83% |
| COc1ccc(C(=O)NNC(=O)c2cnccn2)cc1[N+](=O)[O-] | 2.33% |
| COC(=O)c1ccc(CSc2nnc(NC(C)C)s2)cc1 | -0.67% |
| O=C(O)c1ccc(N/N=C/c2cn(-c3ccccc3)nc2-c2cccs2)cc1 | 16.3% (active) |
| COc1cccc(N2CCN(CC(=O)N(C)Cc3ccc(F)cc3)CC2)c1 | 2.78% |
| CC(=O)c1sc(N/N=C\c2ccc(C)cc2)nc1C | 11.2% (active) |
| Cc1cc(C)c2nc(N3CCC(C(=O)NCCN4CCOCC4)CC3)sc2c1 | 1.84% |
| COCCNC(=O)CSc1nc2sccc2c(=O)n1-c1ccccc1 | -2.26% |
| FC(F)(F)Oc1ccc(-c2cn3cccnc3n2)cc1 | 9.13% |
| COC(=O)c1cc2c(c3c4ccccc4n(S(=O)(=O)c4cccc(C)c4)c13)C(=O)N(Cc1ccccc1)C2 | 0.97% |
| c1cnc(N2CCN(c3ccc4ccccc4n3)CC2)nc1 | 13.8% (active) |
| Cc1ccc2nc(-c3cccnc3)c(NC3CCCC3)n2c1 | -2.27% |
| O=C1C(=O)N(Cc2ccc(-c3ccsc3)cc2)c2ccc(OC(F)(F)F)cc21 | -4.58% |
| CN(CCO)c1cccc2c1S(=O)(=O)N(Cc1cn(Cc3ccc(C(F)(F)F)cc3)nn1)Cc1ccccc1O2 | 4.36% |

| Structure (SMILES) | activation |
| --- | --- |
| O=C(CSc1nnnn1C1CCCC1)N1CCCCC1 | 11.8% (active) |
| CCOC(=O)C1=CN(Cc2ccc(Br)cc2)S(=O)(=O)N(C)C1C (stereo not drawn) | 0.23% |
| Cc1ccc(-c2nc3ccccc3[nH]2)cc1N | 12.8% (active) |
| O=C(CSc1nnc(-c2ccccn2)n1-c1ccc(Cl)cc1)Nc1ccccc1-c1ccccc1 | -5.11% |
| Cc1cc(-c2ccccc2)n2nc(C)c(-c3ccccc3)c2n1 | 0.2% |
| COC(=O)c1c(-c2ccc(OC)cc2)c2c(c3c4cc(OC)ccc4n(S(=O)(=O)c4ccc(F)cc4)c13)C(=O)N(C)C2 | -2.44% |
| CC(C)N1CCCCC(NC(=O)C(C)(C)C)C1=O (stereo not drawn) | 0.58% |
| Cc1ccc2nc(CN(C)C(=O)[C@@H](Cc3ccccc3)NC(=O)[C@H]3O[C@@H](n4ccc(=O)[nH]c4=O)[C@H](O)[C@@H]3O)[nH]c2c1 | -0.28% |
| O=C(Nc1cccc(Cl)c1)c1cncn1-c1ccc(F)cc1 | 1.29% |
| COc1cccc(CNC(=O)[C@H]2CCCN2C(=O)[C@H]2CCCN2C(=O)c2ccc(F)cc2)c1 | -0.01% |
| COC(=O)C1=C(C)N(Cc2ccc(C(F)(F)F)cc2)C(=NCc2ccc(C(F)(F)F)cc2)NC1c1cccc(Cl)c1 (stereo not drawn) | 6.59% |
| O=C(N/N=C/c1ccoc1)c1ccc(Cl)cc1Cl | 5.04% |
| CC(C)c1ccc(C=NNc2ccc([N+](=O)[O-])cn2)cc1 | 16.8% (active) |
| COc1ccccc1N1CCN(/N=C/c2ccc(O)cc2O)CC1 | 13% (active) |
| O=C(O)c1ccc2c(c1)C(=O)N(c1ccc(/C=C/C(=O)c3ccccc3)cc1)C2=O | 14.1% (active) |
| Cc1ccc(C)c(NC(=O)CCS(=O)(=O)c2ccccc2)c1 | -2.63% |
| O=S1(=O)c2c(cccc2N2CCCCC2)O[C@H](COCc2ccccc2)CN1C1CC1 | -1.38% |
| Cc1cccc(C(=O)Nc2c(-c3ccc(F)cc3)nc3ncccn23)c1 | -2.47% |
| Cc1ccc2c(c1)N(CC(=O)NCCc1ccc(Cl)cc1)C(=O)c1cccnc1O2 | 0.09% |
| CCCCCCc1cc2cc(-c3nnc(-c4cccc(OC)c4)o3)c(=O)oc2cc1O | 4.05% |
| COC(=O)C1=C(C)N(Cc2ccc(C(F)(F)F)cc2)C(=NCc2ccccc2)NC1c1ccccc1C(F)(F)F (stereo not drawn) | 1.9% |
| O=C(NC(=O)c1ccccc1)Nc1ccccc1O | 13.8% (active) |
| CCN(CC)S(=O)(=O)c1ccc(-c2cn3ccc(C)cc3n2)cc1 | 10.8% (active) |
| OCCN1CCN(c2ncnc3c2ncn3[C@H]2CN(Cc3ccco3)C[C@@H](CO)O2)CC1 | 0.95% |

| Structure (SMILES) | activation |
| --- | --- |
| CCC[C@H]1C(=O)CC[C@@]23CCCN2C(=O)CCC[C@@H]13 | 1.6% |
| COc1ccc(-c2cc3n(n2)CCc2nc4ccccc4n2-3)cc1 | 1.57% |
| COc1cc(/C=C/C(=O)OCC(=O)NCCCc2ccccc2)ccc1O | -1.55% |
| COC(=O)C[C@@H]1CC[C@@H]2[C@@H](COc3ccc(NC(=O)Nc4ccc(F)c(F)c4)cc3C(=O)N2C)O1 | 0.28% |
| CCCCOCCCNC(=O)C[C@H]1C[C@@]2(C(=O)OC)C(=C[C@H](COCc3ccccc3)O[C@@H]2C)N(Cc2cccc3ccccc23)C1=O | 5.41% |
| COc1ccc(C2CC(c3ccccc3)=NN2C(=O)CSc2nccc(=O)[nH]2)cc1 (stereo not drawn) | 1% |
| CN(CCO)c1ccc(/C=N/Nc2nncc3ccccc23)cc1 | 10.7% (active) |
| COC(=O)[C@]12C[C@H](CC(=O)NCc3ccc(OC)c(OC)c3)C(=O)N(Cc3ccccc3)C1=C[C@H](C(C)C)O[C@@H]2C1CC1 | -0.64% |
| COc1ccc(CN2C[C@H]3CON(C)[C@H]3C[C@H]2c2ccc(-c3cccc(F)c3)cc2)cc1 | -1.7% |
| CC(=O)N1C[C@@H](CO)[C@@H](N(C)C(=O)C(C)(C)C)C[C@H]1c1ccccc1Br | 4.28% |
| CN(C(=O)COC(=O)c1cc(=O)[nH]c2ccccc12)C1CCCCC1 | 6.7% |
| CS(=O)(=O)N(CC(=O)N1CCOCC1)c1ccc2c3c(cccc13)CC2 | 0.28% |
| CCOc1ccc2nc(C(=O)N3CCCC(C)C3)sc2c1 (stereo not drawn) | 17.9% (active) |
| N#Cc1c(N)nc2c(c1N)CC(C(F)(F)F)O2 (stereo not drawn) | 2.74% |
| CN(CC(=O)Nc1ccc(Cl)cc1)CC(=O)Nc1cccc2ccccc12 | 0.52% |
| O=C(CSc1nnc(-c2ccco2)o1)NCC(=O)c1ccccc1 | -1.52% |
| N#Cc1ccc(C2=CC(=O)C[C@H](c3ccc(Cl)cc3)C2)cc1 | -2.41% |
| CN1CCN(c2ccc(NC(=O)c3ccc4c(c3)OCCO4)cc2Cl)CC1 | 28.8% (active) |
| O=C(Nc1ccc2ccccc2c1)Nc1ccc2snnc2c1 | 1.18% |
| CSc1ccc(C=Nn2c(-c3ccc(F)cc3)n[nH]c2=S)cc1 | -2.14% |
| C=CCN(C)CC#Cc1ccccc1 | -1.36% |
| N#Cc1c(NC(=O)C2CCCO2)sc2c1CCCCC2 (stereo not drawn) | 15.3% (active) |
| O=C(NCCCN1CCOCC1)c1cnn2c(-c3ccccc3)cc(-c3ccccc3)nc12 | -2.14% |
| Cc1ccc(S(=O)(=O)N2C[C@@H](C)[C@]3(C2)[C@H](O)[C@H](OC(=O)NCc2ccccc2)C[C@H]2C(=O)N(c4ccccc4)C(=O)[C@H]23)cc1 | -0.54% |

| Structure (SMILES) | activation |
| --- | --- |
| Cc1ccc(N)cc1CN1CCN(c2ncc(Cc3ccccc3)cn2)CC1 | 0.77% |
| Fc1ccc2nc(COCc3nc4ccc(F)cc4[nH]3)[nH]c2c1 | 0.86% |
| COP(=O)(O)CNC(=O)OCc1ccccc1 | 2% |
| O=C(NCc1ccc(Cl)cc1)C1CCCN(c2nc3ccccc3o2)C1 (stereo not drawn) | -0.62% |
| Cc1sc2ncnc(N3CCC(C(=O)Nc4ccc(F)cc4Cl)CC3)c2c1C | -1.36% |
| Cc1csc(NC(=O)Nc2ccccc2[N+](=O)[O-])n1 | 25.4% (active) |
| COc1ccc(Nc2ncc(F)c(N3CCOCC3)n2)cc1 | 18.6% (active) |
| COCCNC(=O)c1ccc(-n2c(SCc3cccnc3)nc3ccccc3c2=O)cc1 | -1.1% |
| Cc1ccc(C(=O)Nc2ccc(C)c(S(=O)(=O)N(C)C)c2)s1 | 17.3% (active) |
| COc1ccc(C2CC(c3cccs3)=Nc3ccccc3S2)cc1OC (stereo not drawn) | 6.91% |
| N#CC1(Nc2ccc3c4c(cccc24)CC3)CCCCC1 | -2.54% |
| COC(=O)C[C@@H]1CC[C@@H]2[C@H](COc3ccc(NC(=O)c4cccc(F)c4)cc3C(=O)N2C)O1 | 7.18% |
| COc1ccc(CCc2nc(-c3cccs3)no2)cc1 | 11.6% (active) |
| Cc1c[nH]c2cccc(-c3ccc(Cl)cc3)c12 | 5.56% |
| COCCNC(=O)c1ccc2nc(Cc3ccc(OC)c(OC)c3)oc2c1 | 4.83% |
| COc1ccc(CN2CCCC(C(=O)c3ccc(Cl)cc3)C2)cc1Cn1cncn1 (stereo not drawn) | -0.88% |
| O=C(Nc1ccccc1F)c1ccc2c(c1)OCO2 | 11.2% (active) |
| Cc1ccc(S(=O)(=O)N(C)C)cc1NC(=O)COC(=O)C1COc2ccccc2O1 (stereo not drawn) | 1.41% |
| O=C1[C@@H](c2ccccc2)[C@@H](c2ccccc2)N1c1ccccc1 | -0.47% |
| Cc1ccc(-n2c(SCC(=O)Nc3cccc4ccccc34)nnc2-c2ccccn2)cc1 | -2.36% |
| O=C(Nc1ccc(C2CC2(Cl)Cl)cc1)c1cccc([N+](=O)[O-])c1 (stereo not drawn) | 14.5% (active) |
